Assay [1] can be described thus: qHTS assay to identify small molecule antagonists of the estrogen related receptor (ERR) signaling pathway from Tox21 library - cell viability counter screen (AID 1224834). Further: nearly all actives have a fitted effect of over 30% in size. Further: potency means the concentration at half of the fitted maximal effect. In a few lines: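 Counter screen run in ERR cells (2,000 cells/well): cells pre-incubated 6 h, then treated with compounds for 17.5 h at 37 C. Fluorescence was read 30 min after CellTiter-Fluor addition.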

For assay [2], the target named is Luciferin 4-monooxygenase (Photinus pyralis) (UniProt P08659). Briefly: qHTS assay to identify small molecule inhibitors of firefly luciferase (AID 1224835). Further: nearly all actives have a fitted effect of over 25% in size. Further: potency means the concentration at half of the fitted maximal effect. In a few lines: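 Biochemical qHTS: compounds run as interplate titrations against purified firefly enzyme, with D-luciferin and ATP each at its KM concentration. Light output recorded by CCD imaging.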
The nature of assay [3]: qHTS assay to identify small molecule agonists of the constitutive androstane receptor (CAR) signaling pathway - cell viability counter screen (AID 1224836). Further: nearly all actives have a fitted effect of over 45% in size. Further: potency means the concentration at half of the fitted maximal effect. In a few lines:
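Multiplexed viability check: HepG2-CYP2B6-hCAR cells, 15-point compound dosing, 0.75 uM PK11195 final, 23 h at 37 C, CellTiter-Fluor fluorescence.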

The nature of assay [4]: qHTS assay to identify small molecule antagonists of the constitutive androstane receptor (CAR) signaling pathway - cell viability counter screen (AID 1224837). Further: nearly all actives have a fitted effect of over 45% in size. Further: potency means the concentration at half of the fitted maximal effect. In a few lines: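 CITCO at 50 nM final was added alongside compounds (15 concentrations) to double-stable hCAR/CYP2B6-2.2kb HepG2 cells. Following 23 hr at 37 C, cell viability was quantified by CellTiter-Fluor fluorescence intensity.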

Assay [5] addresses Nuclear receptor subfamily 1 group I member 3 (Homo sapiens) (UniProt Q14994). Briefly: qHTS assay to identify small molecule antagonists of the constitutive androstane receptor (CAR) signaling pathway (AID 1224838). Further: nearly all actives have a fitted effect of over 40% in size. Further: potency means the concentration at half of the fitted maximal effect. In a few lines: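 Inhibition of CITCO-driven (50 nM final) CYP2B6 reporter expression is measured in HepG2 cells stably carrying hCAR. Fifteen compound concentrations are applied for 24 h at 37 C, followed by luciferase luminescence.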

For assay [6] the target is unchanged. The assay can be described thus: qHTS assay to identify small molecule agonists of the constitutive androstane receptor (CAR) signaling pathway (AID 1224839). Further: nearly all actives have a fitted effect of over 15% in size. Further: potency means the concentration at half of the fitted maximal effect. In a few lines: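 Using human hepatoma HepG2 cells engineered with hCAR and a CYP2B6-2.2kb reporter, 15-concentration compound series were incubated 24 h alongside PK11195 at 0.75 uM final, with luminescence quantified afterwards.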

A short description of assay [7]: qHTS assay to identify small molecule antagonists of the estrogen related receptor signaling pathway with the pleiotropic PPARgamma coactivator (PGC) from Tox21 10K library - cell viability counter screen (AID 1224840; active means well fitted cell-killing curve with a large enough effect in the repeat runs, not every such curve was filed as active; further: nearly all actives have a fitted effect of over 40% in size; further: potency means the concentration at half of the fitted maximal effect). In a few lines:
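Readout: fluorescence intensity from CellTiter-Fluor after 30 min at 37 C/5% CO2. Preceded by 17.5 h treatment of PGC/ERR cells with DMSO-dissolved compounds, added 6 h post-seeding.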

A short description of assay [8]: qHTS assay to identify small molecule agonists of the estrogen related receptor signaling pathway with the pleiotropic PPARgamma coactivator (PGC) (AID 1224823). In a few lines: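 In this quantitative high-throughput screen, an 18 h, 37 C treatment of PGC/ERR cells with compounds in DMSO preceded a One-Glo luminescence read taken after 30 min at room temperature.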

The nature of assay [9]: qHTS assay to identify small molecule agonists of the estrogen related receptor signaling pathway with the pleiotropic PPARgamma coactivator (PGC) from Tox21 10K library (AID 1224842). Further: nearly all actives have a fitted effect of over 15% in size. The gist of the method: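 PGC/ERR reporter cell line, 2,000 cells per well, incubated 6 h at 37 C before 23 nL compound in DMSO was added. After 18 h at 37 C, One-Glo luminescence read following 30 min at room temperature.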

The nature of assay [10]: qHTS assay to identify small molecule antagonists of the estrogen related receptor signaling pathway with the pleiotropic PPARgamma coactivator (PGC) from Tox21 10K library (AID 1224841; call rule not given here; further: series mostly up to about 92 µM; actives are mostly falling curves and most rising ones were filed inactive; nearly all actives have a fitted effect of over 50% in size). The gist of the method: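 One-Glo luminescence, measured after half an hour at room temperature, quantified reporter output of PGC/ERR cells. These had been plated at 2,000 per well, incubated 6 h, dosed with compounds in DMSO, then kept 18 h at 37 C.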

Results filed as inconclusive are left out. The source made the active and inactive calls. Unless noted, the call rests on the fitted dose curve; in most records, active means well fitted curve in the direction sought with a large enough effect in the repeat runs; inconclusive means weak or mixed curves; inactive means no such curve, though single readings can be large; an effect the other way counts as inactive or inconclusive.

Chain of Nuclear receptor subfamily 1 group I member 3 (Homo sapiens) (Q14994 whole entry, looked up): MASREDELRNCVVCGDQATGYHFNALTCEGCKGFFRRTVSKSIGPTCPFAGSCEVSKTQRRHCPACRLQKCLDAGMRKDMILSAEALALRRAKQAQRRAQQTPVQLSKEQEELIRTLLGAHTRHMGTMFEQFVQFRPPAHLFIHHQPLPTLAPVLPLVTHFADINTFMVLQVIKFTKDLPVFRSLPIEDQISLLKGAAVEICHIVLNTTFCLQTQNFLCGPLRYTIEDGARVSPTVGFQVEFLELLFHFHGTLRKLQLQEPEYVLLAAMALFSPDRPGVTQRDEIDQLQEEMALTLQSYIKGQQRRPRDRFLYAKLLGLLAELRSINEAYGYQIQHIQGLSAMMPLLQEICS
Chain of Luciferin 4-monooxygenase (Photinus pyralis) (P08659 whole entry, looked up): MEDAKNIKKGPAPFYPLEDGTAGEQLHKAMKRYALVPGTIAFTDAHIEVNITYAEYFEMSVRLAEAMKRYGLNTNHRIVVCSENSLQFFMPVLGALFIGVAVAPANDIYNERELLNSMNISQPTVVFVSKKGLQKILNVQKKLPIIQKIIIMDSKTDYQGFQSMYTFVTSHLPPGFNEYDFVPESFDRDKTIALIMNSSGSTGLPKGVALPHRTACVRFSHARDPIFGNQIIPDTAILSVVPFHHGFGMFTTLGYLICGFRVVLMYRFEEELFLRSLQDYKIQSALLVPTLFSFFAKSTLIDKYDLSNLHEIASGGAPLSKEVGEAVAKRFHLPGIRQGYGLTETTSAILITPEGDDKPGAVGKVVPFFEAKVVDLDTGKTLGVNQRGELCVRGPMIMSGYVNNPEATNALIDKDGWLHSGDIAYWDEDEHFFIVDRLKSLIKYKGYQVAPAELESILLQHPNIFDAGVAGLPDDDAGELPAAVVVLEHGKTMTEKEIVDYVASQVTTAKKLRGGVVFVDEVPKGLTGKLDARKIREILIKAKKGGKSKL

Regarding `c1ccc2c(c1)CCc1ccccc1N2`, the Potency result in [1], in [3], in assay [4], in assay [5] and in [7] was “inactive” in each case. Besides, the Potency is 63.6 µM (active) in assay [2] and 54.8 µM (active) in [6].
For `CCCC(C(=O)OCCN(CC)CC)(c1ccccc1)c1ccccc1`, in assay [8], the outcome was inactive. Also, the Potency is 29.8 µM (active) in [1] and 11.9 µM (active) in assay [6]. Also, the Potency entry in assay [2], in [3], in [5] and in assay [9] was “inactive” throughout.
For `Brc1cc(Br)c(Oc2cc(Br)c(Br)cc2Br)cc1Br`, the Potency entry in assay [1], in assay [2], in assay [3], in [4], in assay [5] and in assay [6] was “inactive” each time. In assay [7], the Potency result is “inactive”.
On to `COC(=O)CCS`, for which the Potency result in assay [1], in assay [2], in assay [3], in [4], in assay [5] and in [6] was “inactive” throughout.
Turning to `Cc1cscn1`, the Potency entry in assay [1], in assay [2], in [3] and in assay [4] was “inactive” each time.
As for `CC1CC(C)C(=O)C1=O` (stereo not given), the Potency result in assay [1], in assay [2], in assay [3], in assay [4], in assay [5] and in assay [6] was “inactive” throughout. Further, the Potency entry in [7] was “inactive”.
As for `O=C(O)CCc1nc(-c2ccccc2)c(-c2ccccc2)o1`, the compound was classed as inactive in [8]. Besides, the Potency entry in assay [1], in assay [2], in assay [3], in assay [4], in assay [5] and in assay [7] was “inactive” each time. Besides, the Potency entry in assay [10] and in assay [9] was “inactive” in each case.
For `CC(C)COCC(CN(Cc1ccccc1)c1ccccc1)N1CCCC1` (stereo not given), the Potency was 26.6 µM (active) in assay [1]; 29.8 µM (active) in [3]; 29.8 µM (active) in assay [4]; 18.8 µM (active) in assay [5]; 29.8 µM (active) in [7]. In addition, the Potency entry in [2] and in assay [6] was “inactive” throughout.
As for `O=C(Nc1cccc2c(=O)cc(-c3nn[nH]n3)oc12)c1ccc(OCCCCc2ccccc2)cc1`, the Potency entry in assay [1], in assay [3], in assay [4], in assay [5] and in assay [6] was “inactive” throughout. In addition, in [2], the Potency is 27.5 µM (active).
On to `O=C(OC(=O)c1ccccc1)c1ccccc1`, for which the Potency result in assay [1], in assay [2], in assay [3] and in assay [4] was “inactive” in each case.
Turning to `CCC=CC#N`, the Potency result in assay [1], in assay [2], in assay [3], in [4], in assay [5] and in assay [6] was “inactive” in each case. In addition, in assay [7], the Potency result is “inactive”.
`CC(C)(c1ccccc1)c1ccccc1`: the Potency result in assay [1], in assay [2], in [3], in assay [4], in assay [5] and in [7] was “inactive” each time. For the same compound, the Potency in assay [6] is 45.1 µM (active).
Consider `CN(C)CCC=C1c2ccccc2C=Cc2ccccc21`, for which the result in [8] was inactive. In addition, the Potency entry in assay [2], in [3], in assay [5], in assay [6], in assay [10] and in assay [9] was “inactive” throughout.
Regarding `CN1C[C@H](C(=O)N[C@]2(C)O[C@@]3(O)[C@@H]4CCCN4C(=O)[C@H](Cc4ccccc4)N3C2=O)C[C@@H]2c3cccc4[nH]cc(c34)C[C@H]21`, the result in assay [8] was inactive. The Potency in assay [1] was 26.6 µM (active). Further, the Potency result in [2], in assay [5], in assay [6], in assay [10] and in assay [9] was “inactive” throughout.
With `OCCN1CCN(CCCN2c3ccccc3Sc3ccc(Cl)cc32)CC1`, the call in assay [8] was inactive. For the same compound, the Potency was 26.6 µM (active) in [1] and 29.8 µM (active) in [3]. Further, the Potency entry in assay [2], in [6] and in assay [10] was “inactive” in each case.
Regarding `CCOC(=O)OC(C)OC(=O)[C@@H]1N2C(=O)[C@@H](NC(=O)[C@H](N)c3ccccc3)[C@H]2SC1(C)C` (stereo not given in full), the Potency result in assay [1], in assay [2], in assay [3], in assay [4] and in assay [5] was “inactive” each time.
Regarding `CCc1ccccc1`, the Potency result in [1], in [2], in assay [3], in assay [4], in assay [5] and in assay [6] was “inactive” throughout.
Consider `C1C[C@@H]2[C@H]3CC[C@H](C3)[C@@H]2C1`, for which the Potency result in [1], in assay [2], in assay [3], in assay [4], in [5] and in assay [6] was “inactive” in each case. In [7], the Potency result was “inactive”.
`CCC(=O)OC`: the Potency result in assay [1], in assay [2], in [3], in assay [4], in assay [5] and in assay [6] was “inactive” each time. For the same compound, in assay [7], the Potency result was “inactive”.
As for `O=C1CCCCCCCCCCOCCCCO1`, the Potency entry in assay [1], in assay [2], in assay [3], in assay [4], in [5] and in [6] was “inactive” throughout. Besides, in assay [7], the Potency entry was “inactive”.
Consider `O=C(CCc1ccc(O)cc1)c1c(O)cc(O)cc1O`, for which the call in assay [8] was inactive. For the same compound, the Potency in [2] was 72.6 µM (active). Besides, the Potency result in assay [3], in assay [4], in assay [10] and in [9] was “inactive” each time.
`Nc1ncnc2c1ncn2[C@H]1CC[C@@H](CO)O1`: the Potency entry in assay [1], in [2], in [3], in assay [4], in [5] and in [6] was “inactive” each time.
For the compound `CCCCN1CCCC1C(=O)Nc1c(C)cc(C)cc1C` (stereo not given), the Potency entry in assay [1], in assay [2], in assay [3], in assay [4], in assay [5] and in assay [7] was “inactive” throughout. In addition, the Potency in [6] is 29.8 µM (active).
For the compound `C1COC1`, the Potency result in [1], in [2], in assay [3], in assay [4], in [5] and in [6] was “inactive” throughout. Besides, in [7], the Potency entry was “inactive”.
Take `N#CCCN(CCO)CCO`: the Potency entry in assay [1], in assay [2], in assay [3], in assay [4], in assay [5] and in [6] was “inactive” each time.
Turning to `O=C(/C=C/c1ccccc1)OCCc1ccccc1`, the Potency result in assay [1], in assay [3], in [4] and in [5] was “inactive” throughout. For the same compound, in [2], the Potency was 4.48 µM (active).
Consider `CN1C(=O)c2ccccc2C1=O`, for which, in [8], the result was inactive. In addition, the Potency entry in assay [1], in [2], in [4], in [5], in [6] and in [7] was “inactive” in each case. Further, the Potency entry in [10] and in assay [9] was “inactive” each time.
For the compound `CC(C)=CCC1C(=O)N(c2ccccc2)N(c2ccccc2)C1=O`, the Potency entry in assay [1], in [2], in assay [3], in assay [4], in assay [5] and in assay [6] was “inactive” in each case. Besides, the Potency result in assay [7] is “inactive”.
As for `C[C@H]1c2cccc(O)c2C(O)=C2C(=O)[C@]3(O)C(O)=C(C(N)=O)C(=O)[C@@H](N(C)C)[C@@H]3[C@@H](O)[C@@H]21`, the outcome in [8] was inactive. In addition, the Potency entry in assay [1], in assay [2], in assay [4], in [5], in [7] and in [9] was “inactive” in each case.
For the compound `O=C(/C=C/c1ccc(O)c(O)c1)O[C@@H]1C[C@@](OC(=O)/C=C/c2ccc(O)c(O)c2)(C(=O)O)C[C@@H](O)[C@@H]1O`, the Potency entry in assay [1], in assay [2] and in [3] was “inactive” in each case.
Regarding `CCN(CC)CCNC(=O)COc1ccc(OC)cc1`, the Potency result in assay [1], in assay [2], in [3], in assay [4], in assay [5] and in [6] was “inactive” in each case. The Potency entry in assay [7] is “inactive”.

(Values after PubChem BioAssay (Tox21).)
